# Experimental data as given in PubChem BioAssay AID1259311 (ICCB-Longwood Screening Facility, Harvard Medical School, 2017).
# Values joined by “and” are separate entries in the source; they are usually repeats but may differ in a detail not shown here. Identical values can stand only once. In all, about 330,000 compounds went through this assay and about 1,100 (0.33%) were called active. No stated cut-off is given here; in the data, active means inhibition above about 85%; inactive means the rest. Only a selection was taken, and actives are over-represented in it overall.
# Test: growth inhibition of S. aureus RN4220, primary screen, OD600 (AID 1259311);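 further: plate controls were untreated cells for no effect and reference antibiotic for full effect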
# Details: OD600, 16 h, stronger effect = higher value
row,SMILES,inhibition
1,CCCc1c(C(=O)NN=Cc2ccc(OC)c(OCc3ccccc3)c2)nnn1-c1nonc1N,14% (inactive)
2,O=S(=O)(NN=Cc1ccc(OC2CSC2)cc1)c1ccccc1,2.43% (inactive)
3,COc1ccc(C(=O)/C=C/c2cccnc2)c(OC)c1,2.36% (inactive)
4,NC(=O)N1CCCC1C(=O)Nc1ccc(Cl)c(Cl)c1 (stereo not drawn),0.288% (inactive)
5,COc1ccc(CN(Cc2ccc(OC)cc2)C(=O)c2cccs2)cc1,6.45% (inactive)
6,O=C1C(=O)N(CC2COc3ccccc3O2)c2ccccc21 (stereo not drawn),5.32% (inactive)
7,CC1CN(C(=S)Nc2ccccc2F)CC(C)O1 (stereo not drawn),-2.44% (inactive)
8,Cc1c(CCOC(=O)c2cc([N+](=O)[O-])ccc2Cl)sc[n+]1CCCCS(=O)(=O)[O-],-3.66% (inactive)
9,NC(COc1cc(Cl)cc(Cl)c1)=NO,1.6% (inactive)
10,O=C(NC(C(=O)NN=Cc1ccccn1)c1n[nH]c(=O)c2ccccc12)c1ccccc1 (stereo not drawn),0.248% (inactive)
11,O=C(NOCc1ccccc1)c1cccc([N+](=O)[O-])c1,4.41% (inactive)
12,COc1ccc(C(CCN(Cc2ccc(OC)c(OC)c2)C(=O)CCl)c2ccccc2)cc1 (stereo not drawn),85.5% (active)
13,COc1cccc(-c2nnc(NC(=O)c3ccc(S(=O)(=O)N(CC(C)C)CC(C)C)cc3)o2)c1,99.9% (active)
14,COC(=O)[C@@]12CCCCN1C(c1ccc(-c3ccc4c(c3)OCO4)cc1)C1C(=O)N(C)C(=O)C12 (stereo partly drawn),-2.68% (inactive)
15,Cc1ccc(NC(=S)Nc2ccc(F)cc2)cc1,-0.939% (inactive)
16,COc1ccc(C=Nn2nnnc2N)c(OC)c1,2.12% (inactive)
17,CC(=O)OCC(=O)C1CCC2C3CCC4CC(O)CC[C@]4(C)C3C(=O)C[C@]12C (stereo partly drawn),2.69% (inactive)
18,COc1ccc(NC(=O)/C(Cl)=C(/Cl)S(=O)Cc2ccc(C)cc2)cn1 (stereo not drawn),93.4% (active)
19,Cn1cc(Cl)c(C(=O)NNC(=S)Nc2cccc(Cl)c2)n1,4.73% (inactive)
20,CN1CCN(CCC(=O)NN=Cc2cc([N+](=O)[O-])ccc2O)CC1,88.7% (active)

row,SMILES,inhibition
1,O=C(Nc1ncc([N+](=O)[O-])s1)C1COc2ccccc2O1 (stereo not drawn),92.1% (active)
2,O=S(=O)([N-]c1nc2ccccc2nc1-[n+]1ccc(Cc2ccccc2)cc1)c1ccc(Br)s1,94.6% (active)
3,CC1=NOC(=O)C1=Cc1ccc(-c2ccc(Cl)c(C(=O)O)c2)o1,3.22% (inactive)
4,N#Cc1ccc(CSc2ncccn2)cc1,3.27% (inactive)
5,O=C(NN=Cc1cc([N+](=O)[O-])ccc1O)C12CC3CC(CC(C3)C1)C2,63.4% (inactive)
6,COC(=O)[C@]1(C)NC(c2ccc(-c3cccc(Cl)c3)c(OC)c2)C2C(=O)N(C)C(=O)C21 (stereo partly drawn),4.06% (inactive)
7,COC(=O)C1(C)NC(c2ccc(C)cc2)C2C(=O)N(c3ccc(F)cc3)C(=O)C21 (stereo not drawn),-0.392% (inactive)
8,O=C1C2N=NN(CC(=O)N3N=C(c4cccc5ccccc45)CC3c3ccccc3)C2C(=O)N1c1ccccc1 (stereo not drawn),7.1% (inactive)
9,NC1=NCC(Cc2ccc(O)cc2)N1CC1CCCCC1 (stereo not drawn),4.08% (inactive) and -3.38% (inactive)
10,Cn1ccc(=Nc2ccc(NC(=O)c3ccc(N=c4ccn(C)c5ccc([N+](=O)[O-])cc45)cc3)cc2)cc1,95.4% (active)
11,CCOC1OC(C(=O)N2CCCCCCC2)=CC(c2ccc(C(F)(F)F)cc2)C1CCCO (stereo not drawn),7.41% (inactive) and 6.78% (inactive)
12,COc1cccc(C=NNC(=O)CNC(=O)C2COc3ccccc3O2)c1O (stereo not drawn),2.29% (inactive)
13,COC(=O)C1=C(c2cccc(OC)c2OC)CC2CCC1N2C(=O)NCCNC(C)=O (stereo not drawn),2.83% (inactive)
14,CC(=NNc1cc(C)nc(NCc2ccccc2)n1)c1ccc([N+](=O)[O-])cc1,-7.45% (inactive)
15,O=C(Nc1nnc(-c2ccccc2)o1)c1cc(-c2cccs2)nc2ccccc12,100% (active)
16,CCN(CC)S(=O)(=O)c1cccc(-c2n[nH]c(=S)n2N=Cc2ccc(OC)cc2)c1,15% (inactive)
17,CCCc1ccc(OCC(=O)NNC(=S)NC(=O)c2ccco2)cc1,102% (active)
18,CC(C)CCn1c(=O)c(C(=O)NN=Cc2cccc(F)c2)c(O)c2ccccc21,101% (active)
19,CC(NC(=O)c1nc[nH]c1C(=O)N(C)Cc1ccccc1)C(=O)OC(C)(C)C (stereo not drawn),2.94% (inactive)
20,COc1ccc(C(C)=NNC(=O)CSc2nnc(C)s2)cc1,6.45% (inactive)

row,SMILES,inhibition
1,COc1ccc(C(C)=NNC(=O)C(NC(=O)c2ccccc2)c2n[nH]c(=O)c3ccccc23)c(OC)c1 (stereo not drawn),1.72% (inactive)
2,COc1ccc2c(c1)SC(C)CC2=O (stereo not drawn),-12.2% (inactive)
3,OCc1ccc(OCCCOc2cccc3cccnc23)cc1,4.11% (inactive)
4,COC(=O)C1=C(C)N(c2ccc(C)cc2)/C(=C/c2ccc(O)cc2)C1=O,84.9% (active)
5,CC(NC(=O)c1nc[nH]c1C(=O)NC(C)c1ccccc1)C(=O)OCc1ccccc1 (stereo not drawn),6.68% (inactive)
6,CCCOc1ccc(C=NNC(=O)CSCc2ccc([N+](=O)[O-])cc2)cc1OCC,3.47% (inactive)
7,COc1ccc(-c2csc3ncnc(N4CCN(S(=O)(=O)c5cccc(F)c5)CC4)c23)cc1,2.78% (inactive)
8,Cc1cccc(NC(=S)Nc2ccc(Cl)c(Cl)c2)c1,98.8% (active)
9,COc1ccc(CN2CCC(=O)N(C(CO)c3ccccc3)CC2)cc1OC (stereo not drawn),-2.15% (inactive)
10,C=CCn1c(CNc2ccccc2)nnc1SCC(=O)NN=Cc1ccccc1O,1.54% (inactive)
11,CC(C)c1nnc(NC(=O)COC(=O)/C=C/c2ccc([N+](=O)[O-])cc2)s1,-2.74% (inactive)
12,CC(=O)NN=C(C)CC(=O)Nc1ccc2c(c1)OCCO2,1.21% (inactive)
13,CCCOc1ccc(NC=CC(=O)C(C)(C)C)cc1,7.56% (inactive)
14,CC(N)=C(C#N)C(=O)CSc1ccccc1F,5.44% (inactive)
15,Cc1cc(=O)n2[nH]c(-c3cccc(Cl)c3)cc2n1,0.714% (inactive)
16,Clc1ccc(NN=Cc2cccs2)nn1,4.84% (inactive)
17,N#CC(=NNc1cc(Cl)cc(Cl)c1)c1nnc2n1CCCCC2,0.845% (inactive)
18,C[C@]12CCC(O)CC1CCC1C2CC[C@]2(C)C(O)CCC12 (stereo partly drawn),7.5% (inactive)
